Among the data in PubChem BioAssay are growth inhibition, inhibition and outcome values, retold here.

Test [1] is described as follows: antimalarial activity against Dd2 strain (AID 2302;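 active means growth inhibition above 50% at the single 2 µM test dose, taken to imply half-maximal potency below 2 µM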;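 further: 0% = DMSO untreated growth and 100% = chloroquine plus artemisinin killed control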). To be noted: P. falciparum Dd2 in RBCs, LDH growth readout, 72 h; at 2 µM; active compounds read high.
A short description of test [2]: HepG2 cytotoxicity, primary screen, cytotoxicity control for P. falciparum antimalarial project, cell-based, ATP luminescence (AID 2303;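 active means inhibition above 50%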;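 further: 0% = DMSO wells and 100% = digitonin-killed cells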). To be noted: HepG2 viability, 24-48 h, at 10 µM, active compounds read high.
Test [3] has as its target L-lactate dehydrogenase (Plasmodium falciparum (isolate CDC / Honduras)) (UniProt Q27743). Put plainly: PfLDH activity inhibition – cell lysate, 3D7 strain, counter-screen for P. falciparum growth inhibition project (AID 2304).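 Further: 0% = vehicle and 100% = reference inhibitor.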 The following applies: P. falciparum 3D7 crude extract, LDH APAD/NBT absorbance; at 2 µM; active compounds read high. (In general: The purpose of a counterscreen is to sort out artefacts and off-target activity.)

The nature of test [4]: inhibition of 3D7 malaria parasite growth – strain 3D7 (AID 2306).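 Further: 0% = DMSO wells and 100% = chloroquine plus artemisinin control wells.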 The following applies: P. falciparum 3D7 erythrocytic growth, LDH absorbance, 72 h; at 2 µM; active compounds read high.
The target in test [5] is Calcium-dependent protein kinase 1 (Plasmodium falciparum (isolate 3D7)) (UniProt P62344). Put plainly: PfCDPK1 kinase inhibitors, biochemical, TCAMS library (AID 1159585; cut-off not given, nearly all actives have IC50 up to about 0.98 µM;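 further: inhibitors leave more ATP so luminescence rises with inhibition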). To be noted: recombinant PfCDPK1, Kinase-Glo ATP depletion luminescence. In general terms: Kinase-Glo measures the ATP left after a reaction by luminescence.
In test [6] the target is Plasmodium falciparum protein kinase 6 (PK6, PF3D7_1337100) (UniProt Q8IDW1). Put plainly: PfPK6 kinase inhibitors, biochemical, TCAMS library (AID 1159586). To be noted: recombinant PfPK6, Kinase-Glo ATP depletion luminescence.
Test [7] addresses Protein kinase 7 (PK7), Plasmodium falciparum 3D7 (PF3D7_0213400) (UniProt Q7YTF7). Description: inhibition of Plasmodium PK7 catalytic activity – biochemical, TCAMS antimalarial set, Kinase-Glo luminescence (AID 1159587). To be noted: recombinant PfPK7, Kinase-Glo ATP depletion luminescence.
In test [8] the target is Calcium-dependent protein kinase 4 (Plasmodium falciparum (isolate 3D7)) (UniProt Q8IBS5). Put plainly: PfCDPK4 kinase inhibitors, biochemical, TCAMS library (AID 1159588; cut-off not given, nearly all actives have IC50 up to about 0.91 µM). The following applies: recombinant PfCDPK4, Kinase-Glo ATP depletion luminescence.

A number with no mark means an inactive call. For some of these results: Measured potencies and affinities stand elsewhere. Activity calls are given as the source filed them. Unless noted, how the calls were made is not given here.

Sequence of Protein kinase 7 (PK7), Plasmodium falciparum 3D7 (PF3D7_0213400) (Q7YTF7 1-343): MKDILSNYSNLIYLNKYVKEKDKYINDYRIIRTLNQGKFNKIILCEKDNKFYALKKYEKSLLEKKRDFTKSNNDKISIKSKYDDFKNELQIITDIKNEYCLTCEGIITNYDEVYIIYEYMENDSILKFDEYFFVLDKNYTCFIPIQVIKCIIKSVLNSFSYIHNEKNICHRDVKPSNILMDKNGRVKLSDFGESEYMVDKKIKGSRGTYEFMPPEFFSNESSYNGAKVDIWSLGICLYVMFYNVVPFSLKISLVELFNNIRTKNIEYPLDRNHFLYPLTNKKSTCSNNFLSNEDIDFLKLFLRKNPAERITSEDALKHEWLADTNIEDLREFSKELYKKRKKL
Sequence of Calcium-dependent protein kinase 1 (Plasmodium falciparum (isolate 3D7)) (P62344 whole entry, looked up): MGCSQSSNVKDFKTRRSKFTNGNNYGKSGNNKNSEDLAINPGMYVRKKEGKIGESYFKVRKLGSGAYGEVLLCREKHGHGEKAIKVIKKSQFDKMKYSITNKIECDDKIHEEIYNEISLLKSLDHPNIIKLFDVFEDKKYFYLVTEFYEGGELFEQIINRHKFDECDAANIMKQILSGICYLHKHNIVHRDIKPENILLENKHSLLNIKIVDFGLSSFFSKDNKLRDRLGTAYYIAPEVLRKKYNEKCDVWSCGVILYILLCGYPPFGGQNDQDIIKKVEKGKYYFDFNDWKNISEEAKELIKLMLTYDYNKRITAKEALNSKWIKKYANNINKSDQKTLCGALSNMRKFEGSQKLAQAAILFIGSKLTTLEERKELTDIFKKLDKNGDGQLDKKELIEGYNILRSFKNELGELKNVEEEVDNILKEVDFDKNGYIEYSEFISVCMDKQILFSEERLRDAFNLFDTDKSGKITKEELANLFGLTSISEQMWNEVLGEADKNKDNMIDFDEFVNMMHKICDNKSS
Sequence of Plasmodium falciparum protein kinase 6 (PK6, PF3D7_1337100) (Q8IDW1 1-305): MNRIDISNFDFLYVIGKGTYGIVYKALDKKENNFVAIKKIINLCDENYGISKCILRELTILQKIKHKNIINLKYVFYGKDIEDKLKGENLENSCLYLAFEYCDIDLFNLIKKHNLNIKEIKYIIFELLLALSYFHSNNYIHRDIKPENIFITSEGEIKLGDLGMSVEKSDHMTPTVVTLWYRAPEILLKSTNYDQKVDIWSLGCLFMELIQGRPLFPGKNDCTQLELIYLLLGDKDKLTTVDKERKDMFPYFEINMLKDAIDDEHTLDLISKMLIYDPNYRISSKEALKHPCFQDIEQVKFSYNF
Sequence of L-lactate dehydrogenase (Plasmodium falciparum (isolate CDC / Honduras)) (Q27743 whole entry, looked up): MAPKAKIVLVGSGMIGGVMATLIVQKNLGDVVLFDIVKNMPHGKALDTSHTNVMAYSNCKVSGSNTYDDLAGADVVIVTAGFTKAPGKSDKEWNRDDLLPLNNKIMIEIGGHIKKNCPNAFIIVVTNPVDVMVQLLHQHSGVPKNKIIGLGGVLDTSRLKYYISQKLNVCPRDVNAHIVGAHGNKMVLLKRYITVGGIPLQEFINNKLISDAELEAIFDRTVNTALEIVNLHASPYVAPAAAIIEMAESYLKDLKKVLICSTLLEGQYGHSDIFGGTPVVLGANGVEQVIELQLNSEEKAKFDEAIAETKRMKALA
Sequence of Calcium-dependent protein kinase 4 (Plasmodium falciparum (isolate 3D7)) (Q8IBS5 whole entry, looked up): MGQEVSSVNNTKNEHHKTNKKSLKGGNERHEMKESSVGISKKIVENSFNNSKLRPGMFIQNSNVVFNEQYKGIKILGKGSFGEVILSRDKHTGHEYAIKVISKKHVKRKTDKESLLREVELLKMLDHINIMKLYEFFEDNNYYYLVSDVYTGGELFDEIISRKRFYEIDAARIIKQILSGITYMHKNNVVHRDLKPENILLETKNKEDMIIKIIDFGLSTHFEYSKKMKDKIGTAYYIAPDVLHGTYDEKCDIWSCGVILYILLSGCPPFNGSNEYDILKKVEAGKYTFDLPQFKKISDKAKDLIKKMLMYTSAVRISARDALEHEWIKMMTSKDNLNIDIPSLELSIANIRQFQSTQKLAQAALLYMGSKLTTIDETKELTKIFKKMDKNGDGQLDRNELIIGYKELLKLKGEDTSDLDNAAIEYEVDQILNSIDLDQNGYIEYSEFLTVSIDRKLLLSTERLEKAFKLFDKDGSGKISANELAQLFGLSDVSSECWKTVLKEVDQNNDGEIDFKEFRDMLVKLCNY

One may read the inhibition as the change of the read-out against control, counted positive when it falls. Consider `CCC[C@@H](/C=N/N(C)C(=O)OC(C)(C)C)NC(=O)[C@H](CC(C)C)NC(=O)c1cc2cccc(OC)c2o1`, for which the growth inhibition in test [1] was 61% (active); in test [4], 88% (active). Also, the inhibition is 5% in test [2] and 6% in test [3]. Besides, the outcome in test [5], in test [6], in test [7] and in test [8] was inactive.
On to `N#Cc1ccc(-c2ccc(C(=O)NCC3CCN(CCN4CCC(c5ccc6c(c5OCC(N)=O)CCCC6)CC4)CC3)cc2)cc1`, for which the growth inhibition in test [1] and in test [4] was 99% (active) in each case. Further, the values for the inhibition in test [2] and in test [3] were 56% (active) and -7%, respectively. For the same compound, the outcome in test [5], in test [6], in test [7] and in test [8] was inactive.
With `CSc1ccc2nccc(Nc3ccc(Oc4ccccc4)cc3)c2c1`, the results for the growth inhibition in test [1] and in test [4] were 68% (active) and 94% (active), respectively. For the same compound, the values for the inhibition in test [2] and in test [3] were 30% and -7%, respectively. Besides, the result in test [5], in test [6], in test [7] and in test [8] was inactive.
In the case of `Cc1cc(CN2CC[C@H](NC(=O)c3ccc(Cl)c(Cl)c3)C2)ccc1OCCN1CCCC1`, the growth inhibition in test [1] was 92% (active); in test [4], 101% (active). For the same compound, the inhibition was 56% (active) in test [2] and 0% in test [3]. Also, the outcome in test [5], in test [6], in test [7] and in test [8] was inactive.
For `CC(C)(C)c1ccc2nccc(Nc3cccc(O)c3)c2c1`, the growth inhibition in test [1] was 100% (active); in test [4] it was 99% (active). For the same compound, the inhibition was 8% in test [2] and 0% in test [3]. For the same compound, the result in test [5], in test [6], in test [7] and in test [8] was inactive.
Take `COc1ccc2nccc(N3CCN(CCNCc4ccc5c(n4)NC(=O)CS5)CC3)c2c1`: the figures for the growth inhibition in test [1] and in test [4] were 23% and 97% (active), respectively. Also, the inhibition in test [2] was 18%; in test [3], -2%. For the same compound, the outcome in test [5], in test [6], in test [7] and in test [8] was inactive.
Turning to `CCC1CN2CCc3cc(OC)c(OC)cc3C2CC1CC1NCCc2cc(OC)c(OC)cc21` (stereo not given), the growth inhibition in test [1] was 98% (active); in test [4], 103% (active). For the same compound, the results for the inhibition in test [2] and in test [3] were 42% and -3%, respectively. Also, the outcome in test [5], in test [6], in test [7] and in test [8] was inactive.
For `O=C(Nc1ccc(Cl)c(C(F)(F)F)c1)Nc1ccc(Cl)c(C(F)(F)F)c1`, the growth inhibition was 96% (active) in test [1] and 94% (active) in test [4]. The inhibition in test [2] is 1%; in test [3], 6%. The outcome in test [5], in test [6], in test [7] and in test [8] was inactive.
As to `COc1cc(C(=O)N2COCC(CCCN3CCC(N4CCCC4)CC3)(c3ccc(Cl)c(Cl)c3)C2)cc(OC)c1OC` (stereo not given), the growth inhibition in test [1] is 70% (active); in test [4], 95% (active). Moreover, the inhibition was 5% in test [2] and -1% in test [3]. Moreover, the result in test [5], in test [6], in test [7] and in test [8] was inactive.
As to `Cn1cncc1C(=O)Nc1cccc(-c2csc(-c3nc4ccccc4[nH]3)c2)c1`, the results for the growth inhibition in test [1] and in test [4] were 64% (active) and 102% (active), respectively. Also, the inhibition is 15% in test [2] and -3% in test [3]. Besides, the outcome in test [5], in test [6], in test [7] and in test [8] was inactive.
`CC(C)NCc1cccc(-c2cccc(-c3nc4ccccc4[nH]3)c2)c1`: the growth inhibition in test [1] was 22%; in test [4], 100% (active). The values for the inhibition in test [2] and in test [3] were 11% and -2%, respectively. Also, the result in test [5], in test [6], in test [7] and in test [8] was inactive.
As for `CCCCCC(C)N=C(Nc1ccc([N+](=O)[O-])cc1O)Nc1ccccc1Br` (stereo not given), the growth inhibition is 98% (active) in test [1] and 99% (active) in test [4]. The inhibition in test [2] was -1%; in test [3], 5%. The result in test [5], in test [6], in test [7] and in test [8] was inactive.
Consider `COc1ccc2nc3cc(Cl)ccc3c(NCCCN3CCNCC3)c2c1`, for which the growth inhibition in test [1] was 74% (active); in test [4] it was 104% (active). The results for the inhibition in test [2] and in test [3] were 18% and -3%, respectively. Further, the outcome in test [5], in test [6], in test [7] and in test [8] was inactive.
`CN(C)CCC1CCCc2ccc(NC(=O)Nc3cccc(Cl)c3Cl)cc21` (stereo not given): the growth inhibition is 11% in test [1] and 93% (active) in test [4]. Further, the inhibition is 44% in test [2] and 5% in test [3]. The result in test [5], in test [6], in test [7] and in test [8] was inactive.
Regarding `CC1(C)N=C(N)N=C(N)N1OCCCSc1ccccc1`, the growth inhibition in test [1] is 94% (active); in test [4], 93% (active). Also, the results for the inhibition in test [2] and in test [3] were 69% (active) and 0%, respectively. Besides, the result in test [5], in test [6], in test [7] and in test [8] was inactive.
Take `COc1ccc(-c2ccc(Nc3cccc(S(=O)(=O)CCN4CCC(CCN(C)C)CC4)c3)nc2)cn1`: the values for the growth inhibition in test [1] and in test [4] were 9% and 100% (active), respectively. In addition, the inhibition in test [2] is 44%; in test [3] it was 3%. Besides, the outcome in test [5], in test [6], in test [7] and in test [8] was inactive.
Turning to `Cc1noc(-c2cccs2)c1C(=O)NCCc1cccc(Cl)c1`, the growth inhibition was 95% (active) in test [1] and 97% (active) in test [4]. Besides, the inhibition is -17% in test [2] and 0% in test [3]. Further, the outcome in test [5], in test [6], in test [7] and in test [8] was inactive.
As to `COc1ccc(-c2ccc(NC(=O)c3ccc(Cl)cc3)cc2)cc1CN1CCNCC1`, the figures for the growth inhibition in test [1] and in test [4] were 24% and 99% (active), respectively. Further, the inhibition is 14% in test [2] and 5% in test [3]. The result in test [5], in test [6], in test [7] and in test [8] was inactive.
Take `CCN(CCCN1CCCCC1)c1nc(C)cc(Nc2ccc(Cl)cc2)n1`: the growth inhibition in test [1] was 92% (active); in test [4] it was 98% (active). Besides, the inhibition in test [2] was 30%; in test [3], 3%. The outcome in test [5], in test [6], in test [7] and in test [8] was inactive.
With `Nc1oc2c(CN3CCCCCC3)c(O)ccc2c(=O)c1-c1nc2ccccc2s1`, the growth inhibition in test [1] was 99% (active); in test [4] it was 100% (active). In addition, the inhibition in test [2] is 12%; in test [3] it was 4%. The result in test [5], in test [6], in test [7] and in test [8] was inactive.
